# Cruzain inh Det = blocks cruzain activity in presence of Triton detergent; P25779; Potency, µM, inactives show max response, negative = inhibition, most hits filed as inhibitors; 200,000 compounds, 0.43% hits; purified cruzain, Z-FR-AMC fluorescence, 0.01% Triton;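 also: plate controls were neutral wells for no effect and buffer without enzyme for full effect; nearly all actives have a fitted effect of over 40% in size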
# Target sequence (P25779 123-467 limits assumed): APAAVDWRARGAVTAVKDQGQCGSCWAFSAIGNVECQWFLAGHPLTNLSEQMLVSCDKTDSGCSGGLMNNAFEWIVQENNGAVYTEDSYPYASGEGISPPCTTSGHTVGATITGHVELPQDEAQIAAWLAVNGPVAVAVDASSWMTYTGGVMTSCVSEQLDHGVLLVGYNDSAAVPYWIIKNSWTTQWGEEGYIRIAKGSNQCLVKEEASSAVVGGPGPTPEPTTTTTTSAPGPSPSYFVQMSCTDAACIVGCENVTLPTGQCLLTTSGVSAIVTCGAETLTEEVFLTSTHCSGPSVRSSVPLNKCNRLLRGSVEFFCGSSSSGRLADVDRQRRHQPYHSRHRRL
#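 Z-FR-AMC hydrolysis (2 uM substrate) by cruzain (1.5 nM) monitored kinetically at ex 360/em 450 nm after 15 min room-temperature compound exposure; 0.01% Triton X-100, pH 5.5, 5 mM DTT.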
# Cruzain noTriton = inhibitors of Trypanosoma cruzi cruzain without detergent | 200,000 compounds, 2.3% hits | Potency, µM, without a hit: max response, negative = inhibition, most hits filed as inhibitors | AID 1476 | P25779 | purified cruzain, Z-FR-AMC fluorescence, no detergent;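 also: plate controls were enzyme without inhibitor for no effect and buffer without enzyme for full effect; nearly all actives have a fitted effect of over 40% in size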
#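 Detergent-free condition (0.00005% Triton X-100) in acetate buffer pH 5.5 with DTT. 1.5 nM enzyme and compound were pre-mixed 15 min, then 2 uM Z-FR-AMC substrate added; reaction progress from fluorescence change between first and third reads (60 s).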
# Numbers without * were called inactive; ? = inconclusive. Rows were chosen to be rich in hits. Some 2.5% of all compounds tested hit in one or more screens of this group. Calls follow the shape of the dose curve; as a rule, active = well fitted curve in the direction sought with a large enough effect; inconclusive = small, poorly fitted or top-dose-only effect, or another doubt; inactive = no such curve, though single readings can be large; an effect the other way counts as inactive or inconclusive. Potency is read from the fitted curve at half-maximal effect.
SMILES,Cruzain inh Det,Cruzain noTriton
Cc1nc(-c2cccc(S(=O)(=O)N3CCCCCC3)c2)cs1,-8.8%,-11.5%
COc1ccc(-c2csc(N(Cc3ccccc3)C(=O)COc3ccc(Cl)cc3)n2)cc1,1.4%,6.31µM*
C/C(=C(/CCO)SSC[C@@H]1CCCO1)N(C=O)Cc1cnc(C)nc1N,-4.9%,-2.3%
COC(=O)c1sc2nc(SCc3ccccc3C#N)n(N)c(=O)c2c1C,-8.0%,31.6µM*
CC(C)c1ccc(/C=C(/C#N)c2nnc(NC(=O)c3ccccc3)s2)cc1,-6.2%,12.6µM*
Cc1cc(S(=O)(=O)Nc2cc3c(cc2N2CCOCC2)n(C)c(=O)n3C)ccc1F,-0.2%,?
Cc1ccccc1C(=O)Nc1cccc(OCc2cc(=O)n3c4c(sc3n2)CCCC4)c1,-1.8%,-6.1%
Fc1ccccc1OCc1nc(-c2ccc(-n3cccc3)cc2)no1,-3.5%,-15.4%
Cc1ccc(CNC(=O)c2cc(Sc3ccc(F)cc3F)nc3ccccc23)cc1,1.4%,-5.6%
COc1cc2ccc([C@H](C)NCC#N)cc2cc1OC,2.9%,1.5%
COc1ccc(CNC(=O)C(C)n2nc(C)c3sc4ccccc4c3c2=O)cc1OC (stereo unspecified),-2.5%,-1.7%
O=C(CCn1nc(-c2ccc(Cl)cc2)c2ccccc2c1=O)Nc1ccc(OC(F)(F)F)cc1,5.4%,-9.2%
N#Cc1c(NC(=O)CSc2ncn(-c3ccccc3)n2)sc2c1CCCC2,2.3%,?
COC(=O)c1ccc(-n2c(/C=C/c3cc(OC)c(OC)c(OC)c3)nc3cc(Cl)ccc3c2=O)cc1,0.3%,15.5%
COc1ccc(S(=O)(=O)N(CC(=O)NCCSc2ccccc2)c2ccc(Cl)cc2)cc1,-4.6%,3.1%
O=C(Cn1c(=O)n(Cc2ccco2)c(=O)c2c3c(sc21)CCCCC3)Nc1ccccc1,28.2µM*,?
O=C(O)c1ccc(COc2c(F)c(F)c(F)c(F)c2F)o1,28.2µM*,15.8µM*
Cc1ccc(S(=O)(=O)c2cc(OC(=O)c3ccco3)ccc2OC(=O)c2ccco2)cc1,-5.2%,-19.5%
O=c1oc2ccc(Cl)cc2cc1-c1cn2c(n1)sc1ccccc12,4.2%,3.7%
CC(=O)N1CCc2c(sc3c2c(=O)n(Cc2ccccc2)c(=O)n3CC(=O)Nc2ccc(C)c(F)c2)C1,-7.2%,-19.0%
O=C1CCCN1CCCn1cnc2c([nH]c3ccc(F)cc32)c1=O,-3.9%,3.3%
O=C(Nc1nc(-c2cccnc2)cs1)c1ccc(S(=O)(=O)N2CCOCC2)cc1,7.1%,-3.0%
O=C(OCC(=O)c1ccc(Cl)cc1Cl)c1ccc2c(c1)C(=O)N(c1cccc3ncccc13)C2=O,6.4%,20µM*
O=C(Nc1ccc2[nH]c3c(c2c1)CCCC3)c1ccco1,-10.2%,-16.7%
CCOc1ccc(N2C(=O)CS(=O)(=O)C23C(=O)N(Cc2cccc(Cl)c2)c2ccccc23)cc1 (stereo unspecified),-3.0%,10µM*
SMILES,Cruzain inh Det,Cruzain noTriton
Cc1cc(C)n(/N=C/c2cccc([N+](=O)[O-])c2)c(=O)c1,-0.5%,-13.0%
CCOC(=O)CSc1nc2sc(C)c(C)c2c(=O)n1N,-1.5%,-9.2%
Cc1c(NS(=O)(=O)c2ccccc2)cc(C(C)C)c(O)c1S(=O)(=O)c1ccc(Cl)cc1,-4.8%,-14.6%
COC(=O)c1ccccc1NC(=O)CSc1nc(O)cc(=O)n1C1CCCC1,-1.6%,?
COc1ccc(OC)c(CCNC(=O)CN2C(=O)COc3ccc(S(=O)(=O)N4CCC(C)CC4)cc32)c1,-2.5%,?
CCOC(=O)c1sc(Nc2nc3cc4c(cc3s2)OCO4)cc1C,-6.9%,25.1µM*
C/C(=N/O)[C@@H]1C[C@H](CC(=O)O)C1(C)C,2.8%,8.3%
Cc1nc(-c2ccc(S(=O)(=O)N3CCN(c4cccc(Cl)c4)CC3)cc2)co1,-7.4%,-12.6%
Cc1ccccc1CNC(=O)C1CCCCN1S(=O)(=O)c1ccc(F)cc1 (stereo unspecified),-1.9%,-11.2%
COC(=O)c1ccc(C(NC(=O)OCc2ccccc2)/C(C)=C/[C@@H](C)C(=O)NC2CCCCC2)cc1 (stereo partly specified),-0.4%,-0.9%
CCc1nnc(NC(=O)c2ccc(-c3cccc(C(F)(F)F)c3)o2)s1,-3.0%,12.6µM*
CCOc1ccc(CCNC(=O)CCCc2nnc3n(CCCOC)c(=O)c4sccc4n23)cc1,0.1%,-6.0%
COc1ccc(NC(=O)CN(c2ccc(C)cc2)S(=O)(=O)c2cccs2)cc1,-2.0%,-8.6%
O=C1C(Cl)=C(Sc2nnc3c4ccccc4c4ccccc4c3n2)C(=O)c2ccccc21,-13.8%,-20.5%
Cc1sc(NC(=O)c2cc(-c3ccc(Cl)cc3)nc3ccccc23)c(C(N)=O)c1C,-3.9%,12.6µM*
COc1ccc(/C=N/OC/C(O)=C(\C#N)c2nc3ccccc3[nH]2)cc1,1.6%,-29.0%
Cc1ccccc1CN1C(=O)c2ccccc2Sc2ccc(C(=O)NCc3ccccc3)cc21,0.6%,31.6µM*
CCn1c(-c2ccc(-c3ccccc3)cc2)c[nH]c1=S,4.6%,10µM*
O=C(CCc1ccccc1)NC(NC(=S)Nc1cccc(Cl)c1)C(Cl)(Cl)Cl (stereo unspecified),-0.9%,7.94µM*

# Compound activity as filed in PubChem BioAssay.
